Rows were chosen to be rich in hits. Some 3% of all compounds tested hit in one or more screens of this group.
SENP8 block-1 = human SENP8 protease inhibitors, primary screen, biochemical, fluorescence, Nedd8 protein substrate, uHTS; AID 602440, 2012; Sentrin-specific protease 8 (Homo sapiens), Q96LD8; recombinant SENP8; inhibition, % at 20 µM; 0.64% of 360,000 active; in the data active = inhibition mostly above about 40%, no sharp cut-off; inactive = mostly below about 27%
Target sequence (Q96LD8 whole entry, looked up): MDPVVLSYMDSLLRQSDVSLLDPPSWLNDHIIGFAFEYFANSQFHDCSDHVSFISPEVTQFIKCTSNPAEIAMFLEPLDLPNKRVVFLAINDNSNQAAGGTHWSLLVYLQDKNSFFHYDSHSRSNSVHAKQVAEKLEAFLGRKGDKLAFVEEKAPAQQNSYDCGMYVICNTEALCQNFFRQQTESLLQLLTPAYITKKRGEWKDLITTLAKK
PPC-1+TRAIL kill = compounds killing PPC-1 cancer cells with TRAIL present, primary screen, TRAIL potentiator project, ATPLite luminescence, uHTS. AID 1443, 2008. cell killing (% activity), % at 4 µM or 5 µM. 0.41% of 220,000 active. PPC-1 cells + TRAIL, ATPLite viability luminescence;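 active = cell killing above 50% in the first pass at 4 µM, then a duplicate retest at 5 µM averaging 50% or more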
SENP8 block-2 = SENP8 protease inhibitors, primary screen, biochemical, luminescence; Sentrin-specific protease 8 (Homo sapiens), Q96LD8; purified SENP8, Z-RLRGG-aminoluciferin cleavage; inhibition, % at 10 µM; 1.2% of 330,000 active; in the data active = inhibition above about 50%
SENP7 inh = SENP7 protease inhibitors, primary screen, biochemical, luminescence, uHTS; recombinant SENP7, Z-RLRGG-aminoluciferin luminescence, 40 min; inhibition, % at 5 µM; 1.5% of 330,000 active;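 active = inhibition above about 50% at the single test dose, limit read from the data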
C8 TRAIL sens = viability loss with TRAIL in NB7+C8 cells, primary screen, TRAIL sensitizer project, cell-based, ATPlite luminescence; inhibition (viability loss, TRAIL sensitization), % at 10 µM; 1% of 360,000 active;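 active = compounds causing at least 50% loss of cell viability in the single-dose screen, relative to plate controls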
SENP6 block = SENP6 protease inhibitors, primary screen, biochemical, luminescence, uHTS | Sentrin-specific protease 6 (Homo sapiens), Q9GZR1 | Recombinant SENP6 catalytic domain, aminoluciferin luminescence | inhibition, % at 10 µM | 1.8% of 330,000 active;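 active = inhibition above about 50% at the single tested dose, limit read from the data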
Target sequence (Q9GZR1 628-1112 limits assumed): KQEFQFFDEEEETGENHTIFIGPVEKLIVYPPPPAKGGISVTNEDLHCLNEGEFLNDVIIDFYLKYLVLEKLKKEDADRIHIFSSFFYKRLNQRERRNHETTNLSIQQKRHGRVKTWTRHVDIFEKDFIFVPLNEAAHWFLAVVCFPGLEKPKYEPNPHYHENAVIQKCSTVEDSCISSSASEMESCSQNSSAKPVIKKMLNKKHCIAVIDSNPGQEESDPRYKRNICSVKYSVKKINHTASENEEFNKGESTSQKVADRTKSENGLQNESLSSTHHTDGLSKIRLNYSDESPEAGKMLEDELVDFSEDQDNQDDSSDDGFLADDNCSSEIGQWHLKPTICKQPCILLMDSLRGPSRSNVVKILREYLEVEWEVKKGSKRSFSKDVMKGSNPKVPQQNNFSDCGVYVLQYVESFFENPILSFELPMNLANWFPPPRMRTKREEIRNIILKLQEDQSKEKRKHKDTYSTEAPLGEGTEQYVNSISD
PPC-1 tox = cytotoxicity in PPC-1 cells, confirmation, cytotoxicity control for TRAIL apoptosis potentiator project, cell-based, ATP content luminescence; shares compounds with PPC-1+TRAIL kill; PPC-1 viability, ATPlite luminescence, overnight; cytotoxicity, % at 5 µM; 50% of 1,200 active; AID 1447, 2008;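 active = reconfirmed compounds whose average cytotoxicity reaches 50% or more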
Large screens that a line does not name were inactive (follow-up assays come after a bar, where shown).

CN(C)c1ccc(CCc2ccc(N)cc2)cc1	none (no result: PPC-1+TRAIL kill)
CC(C)(C)c1ccc(-c2nnc(N)s2)cc1	C8 TRAIL sens 70.6 | PPC-1 tox inactive
CCOc1ccc(-c2ccc(SCC(=O)Nc3nnc(CC)s3)nn2)cc1	PPC-1+TRAIL kill 69.8, C8 TRAIL sens 67.1 | PPC-1 tox 67.7
CC(C)(C)C(=O)N1CCc2cc(-c3csc(N)n3)ccc21	PPC-1+TRAIL kill 82, C8 TRAIL sens 87 | PPC-1 tox 83
CCOC(=O)c1ccc2c(c1)n(CC)c(/C=C/N(C)c1ccccc1)[n+]2CC	none
Cc1cc(/C=N/NC(=O)c2cccs2)c(C)n1-c1ccccc1	PPC-1+TRAIL kill 68.7, C8 TRAIL sens 61.4 | PPC-1 tox 67.8
COc1ccc2nc(N=Nc3ccc(N(C)C)cc3)sc2c1	PPC-1+TRAIL kill 90, C8 TRAIL sens 94 (no result: SENP8 block-2, SENP7 inh, SENP6 block) | PPC-1 tox 90
Cc1ccc(Sc2ncnc3onc(C)c23)c(C)c1	none (no result: SENP8 block-2, SENP7 inh, SENP6 block) | PPC-1 tox inactive
CCCCN1C(=O)C(NC(C)=O)c2cc(Br)ccc21 (configuration not stated)	none | PPC-1 tox inactive
CN(Cc1ccon1)Cc1cn(C)nc1-c1cccc(Cl)c1	none
Cc1c(Cl)c([N+](=O)[O-])nn1CC(=O)N1CCN(C23CC4CC(CC(C4)C2)C3)CC1	none (no result: PPC-1+TRAIL kill)
COCCN(C(=O)c1cc(OC)c(OC)c(OC)c1)c1c(N)n(Cc2ccccc2)c(=O)[nH]c1=O	none | PPC-1 tox inactive
COc1cc(C=C(c2nc3ccccc3s2)c2nc3ccccc3s2)cc(OC)c1O	none
O=C(Nc1ccc2c(c1)OCO2)N1CCN(Cc2ccco2)CC1	PPC-1+TRAIL kill 76, C8 TRAIL sens 73 | PPC-1 tox 74
Cn1nnc(NC(=O)c2ccc(C(C)(C)C)cc2)n1	PPC-1+TRAIL kill 54, C8 TRAIL sens 55 | PPC-1 tox 53
COc1ccc(-c2cn3nc(SCC(=O)NCC4CCCO4)ccc3n2)cc1 (configuration not stated)	none (no result: PPC-1+TRAIL kill)
COCCCN1C(=O)C(=O)/C(=C(/O)c2ccc(S(=O)(=O)N3CCCCC3)cc2)C1c1ccc(O)c(OC)c1 (configuration not stated)	none (no result: PPC-1+TRAIL kill)
COc1cc(SC)ccc1C(=O)Nc1nccs1	PPC-1+TRAIL kill 67, C8 TRAIL sens 80 | PPC-1 tox 69
CCn1c(-c2cc(-c3ccc(C)cc3)nc3ccccc23)n[nH]c1=S	none
CCOc1ccc(C(=O)Nc2nnc(NC(=S)Nc3ccccc3)s2)cc1	C8 TRAIL sens 54.9 | PPC-1 tox inactive
C=CCNC(=O)/C(=C/c1cccc([N+](=O)[O-])c1)NC(=O)c1ccccc1	none | PPC-1 tox inactive
CCOC(=O)c1cccc(C(=O)Nc2nc3ccc(OC)cc3s2)n1	PPC-1+TRAIL kill 68, C8 TRAIL sens 82 | PPC-1 tox 67
Cc1ccccc1NC(=O)c1nc[nH]c1C(=O)NCc1ccccc1	none | PPC-1 tox inactive
Cc1cc(NC(=O)CSC2=Nc3ccccc3C3=NC(Cc4ccccc4)C(=O)N23)n[nH]1 (configuration not stated)	none | PPC-1 tox inactive
C[C@@H](NC(=O)c1nc[nH]c1C(=O)NCC(=O)OCc1ccccc1)c1ccccc1	none (no result: PPC-1+TRAIL kill)
Cc1nc2ccc(NC(=O)COc3ccccc3)cc2s1	none (no result: SENP8 block-2, SENP7 inh, SENP6 block) | PPC-1 tox inactive
COc1ccc(-n2c(SCC(=O)N3CCCCC3)nnc2-c2cccnc2)cc1	none | PPC-1 tox inactive
Fc1ccc2c(c1)c1n[nH]c(=S)nc1n2CCc1ccccc1	none (no result: PPC-1+TRAIL kill)
COc1ccc(S(=O)(=O)N(C)C)cc1NCC(=O)Nc1ccc(Br)c(C)c1	none
COc1ccc(-c2cc3ncc(-c4ccccc4)c(N)n3n2)cc1	C8 TRAIL sens 62 (no result: SENP8 block-2, SENP7 inh, SENP6 block) | PPC-1 tox 52
COc1ccc(-n2nc3cc(C)c(NC(C)=O)cc3n2)cc1	PPC-1+TRAIL kill 64.0, C8 TRAIL sens 73.6 | PPC-1 tox 60.2
O=C(NCCc1cccc(Cl)c1)c1cccc([N+](=O)[O-])c1	none
Cc1nc(CN2CCN(C(=O)NC3(c4ccccc4)CC3)CC2)cs1	none | PPC-1 tox inactive
CN1C2C=C3C(C#N)=C(N)C(C#N)(C#N)[C@@H](c4cccs4)C3C1CC2 (some centres not stated)	none | PPC-1 tox inactive
O=C(Cc1cccs1)Nc1ccc(Cl)cc1	none | PPC-1 tox inactive
Cn1cnnc1Sc1ccc(C(=O)OCC(=O)NC2CC2)cc1[N+](=O)[O-]	none (no result: SENP8 block-2, SENP7 inh, SENP6 block) | PPC-1 tox inactive
Cc1ccc(/C=N/NC(=O)c2ccc3c(c2)OCCO3)s1	none | PPC-1 tox inactive
CCOc1cccc(/C=C/c2cc(C(=O)O)c3ccccc3n2)c1OC	PPC-1+TRAIL kill 71, C8 TRAIL sens 76 | PPC-1 tox 69
CC1(C)Cc2c(C#N)c(N)n(-c3ccccc3)c(=S)c2CO1	none
CC(Oc1cccc(Cl)c1)C(=O)Nc1cc(=O)n(C)c(=O)n1C (configuration not stated)	none | PPC-1 tox inactive
O=C1/C(=C/c2cccc(Br)c2)SC(=S)N1CCC(=O)N(CCO)c1ccccc1	none (no result: PPC-1+TRAIL kill)
CCCc1nc2ccccc2c(=O)n1CCc1ccccc1	none (no result: PPC-1+TRAIL kill)
Cc1cccnc1Nc1nc(-c2ccccn2)cs1	SENP8 block-2 75, SENP7 inh 77, C8 TRAIL sens 49, SENP6 block 81
OCCNCC(O)Cn1ccc2ccccc21 (configuration not stated)	none | PPC-1 tox inactive
Cc1nn(C(C)(C)C)c(C)c1/C=N/OC(=O)Nc1ccc(Cl)cc1	PPC-1+TRAIL kill 85.4, C8 TRAIL sens 88.3 | PPC-1 tox 86.2
Nc1nc2ccccc2n1C(=O)c1cccs1	SENP8 block-2 58, SENP7 inh 74
CCNC(=S)N/N=C/c1sc(N2CCCCC2)nc1-c1cccs1	none | PPC-1 tox inactive
O=C(N/C(=C\c1ccccc1)C(=O)N1CCCCC1)c1ccc(Br)o1	none (no result: PPC-1+TRAIL kill)
Cc1c(Br)cccc1NC(=O)C1(C)CCN1Cc1ccccc1OC(F)F (configuration not stated)	none (no result: PPC-1+TRAIL kill, SENP8 block-2, SENP7 inh, SENP6 block)
COC(=O)CSc1nnc(CNS(=O)(=O)c2ccc(Br)cc2)n1C	none
Cc1cccc(-c2cc(N)n(-c3ccccc3)n2)c1	none (no result: SENP8 block-2, SENP7 inh, SENP6 block) | PPC-1 tox inactive
Oc1ccc(-n2cnnn2)cc1	none | PPC-1 tox inactive
Nc1c(C2CCCCC2)c(=O)on1C(=O)c1ccccc1	none (no result: PPC-1+TRAIL kill, SENP8 block-2, SENP7 inh, SENP6 block)
CCN(CC)c1ccc2cc(-c3nc4ccccc4[nH]3)c(=O)oc2c1	PPC-1+TRAIL kill 95.5, SENP8 block-2 51.2, SENP7 inh 95.5, C8 TRAIL sens 94.9, SENP6 block 69.2 | PPC-1 tox 95.4

Screening data: PubChem, Sanford-Burnham Center for Chemical Genomics
